Measurements from PubChem BioAssay (Tox21).
Inconclusive results are not listed. Entries that show only a call come without a potency. The source made the active and inactive calls. Calls come from the whole dose curve; as a rule, active = well fitted activation curve with a large enough effect in the repeat runs; inconclusive = weak or mixed curves; inactive = flat fitted curve, though single readings scatter.

Assay: A CellTox Green Cytotoxicity Assay to monitor cytotoxicity in HEK293 cells - 8 hour (AID 1224884); note: nearly all actives have a fitted effect of over 35% in size
Conditions: CellTox Green fluorescence; series mostly up to 76.8 µM
From the text: National Center for Advancing Translational Sciences [NCATS]
NIH Chemical Genomics Center [NCGC]
U.S. Environmental Protection Agency [EPA]
National Institutes of Environmental Health Sciences [NIEHS]
National Toxicology Program [NTP]
Cell-based models are critical for drug discovery. Determining the natural cytotoxic effects resulting from test compounds is an essential research activity. A CellTox Green Cytotoxicity Assay to monitor cytotoxicity in real time of continues cell culture during 40 hours of the compound treatment was used to screen Tox21 10K library compounds in Hek293 cells. CellTox Green Cytotoxicity Assay is a nonlytic, homogeneous, biofluorescent method to measure cytotoxicity in cell culture after experimental manipulation. The assay system uses a proprietary asymmetric cyanine dye that is excluded from viable cells but preferentially stains the dead cell's DNA. […] Viable cells produce no appreciable increases in fluorescence. Therefore, the fluorescence signal produced by the binding interaction with dead cell DNA is proportional to cytotoxicity.
The mixture of Hek293 cell suspension and reagents were dispensed at 600cells/6 ul/well in 1536-well tissue culture treated black solid bottom plates using a Multidrop dispenser. After the assay plates were incubated at a 37 C/5% CO2 incubator for 5 hours, 23 nL of compounds dissolved in DMSO, positive and negative controls was transferred to the assay plate by a pintool work station. The plates were incubated at 37 C for 40 hours. The fluorescence intensity were measured at 0h, 8h, 16h, 24h, 32h and 40h time points using ViewLux plate reader during compound treatment.

SMILES | Potency | cytotoxicity increase
C=C(C)C(=O)OC | inactive | –
CC(=O)OCCCc1ccccc1 | inactive | –
CC(=O)c1ccc(OCC(=O)N2CCCCC2)cc1 | inactive | –
CC(C)(c1ccc(Oc2ccc3c(c2)C(=O)OC3=O)cc1)c1ccc(Oc2ccc3c(c2)C(=O)OC3=O)cc1 | inactive | –
CC(C)(CO)[C@@H](O)C(=O)NCCCO | inactive | –
CC(Cl)COP(=O)(OCC(C)Cl)OCC(C)Cl (stereo not given) | inactive | –
CC(C)COC(=O)CC(C(=O)OCC(C)C)S(=O)(=O)O (stereo not given) | inactive | –
CCN(CC)C(=O)C1CN2CCc3cc(OC)c(OC)cc3C2CC1OC(C)=O (stereo not given) | inactive | –
Oc1ccccc1Cc1ccccc1O | inactive | –
CNC(=O)NC | inactive | –
F[Si-2](F)(F)(F)(F)F | inactive | –
COCCOCCOCCOC | inactive | –
CCCCCCCCCCCCOC(C)=O | inactive | –
CCOC(=O)C(=O)c1csc(NC=O)n1 | inactive | –
CCC(C)(CCC(C)C)C(=O)[O-].CCC(C)(CCC(C)C)C(=O)[O-].[Zn+2] (stereo not given) | inactive | –
Nc1c(NC/C=C\COc2cc(CN3CCCCC3)ccn2)c(=O)c1=O | – | 3.26% [at 15.8 µM] (inactive)
Cc1cccc(C(=O)O)c1[N+](=O)[O-] | inactive | –
CCC(CO)CO | inactive | –
NC(=O)NNC(N)=O | inactive | –
CCCC(C)CC (stereo not given) | inactive | –

SMILES | Potency | cytotoxicity increase
C=CCOc1c(Br)cc(Br)cc1Br | inactive | –
CCCOC(=O)CCCCC(=O)OCCC | inactive | –
NC(Cc1c[nH]c2ccccc12)C(=O)O (stereo not given) | inactive | –
Cc1cccc(Nc2ccncc2S(=O)(=O)NC(=O)NC(C)C)c1 | inactive | –
COc1ccc(/C=N/NC(=O)c2ccncc2)cc1OC | inactive | –
C[Si]1(C)N[Si](C)(C)N[Si](C)(C)N1 | inactive | –
Cc1cc(C)cc([N+](=O)[O-])c1 | inactive | –
O=C(CN1CCN(Cc2ccc3c(c2)OCO3)CC1)N1c2ccccc2Sc2ccccc21 | inactive | –
CC1=NN(c2ccc(S(=O)(=O)O)cc2)C(=O)C1N=Nc1ccccc1 (stereo not given) | inactive | –
O=S(=O)(O)c1cc(O)ccc1O | inactive | –
C=CCOCC(CO)(COCC=C)COCC=C | inactive | –
CCCCC/C=C/CC(=O)OC | inactive | –
O=C(Nc1cccc(C2=NCCN2)c1)Nc1cccc(C2=NCCN2)c1 | – | -6.06% [at 15.8 µM] (inactive)
SCCSCCS | inactive | –
O=S1(=O)CCCC1 | inactive | –
C=C[C@@H](C)CCC=C(C)C | inactive | –
O=C(O)c1c(Cl)ccc(Cl)c1Cl | inactive | –
FC(F)(F)/C(=N\OCC1OCCO1)c1ccc(Cl)cc1 | inactive | –
COC(OC)C(C)c1ccccc1 (stereo not given) | inactive | –
CC(=O)/C=C/c1ccco1 | inactive | –
